Values joined by “and” are separate entries in the source; they are usually repeats but may differ in a detail not shown here. Equal entries are not always repeated. The source holds several records for some structures; these can differ, active in one and inactive in another. Active and inactive are the calls of the source. The calls were made as follows: active = hit-call score of the fitted dose curve at least 0.9, where 1 is the maximum; inactive = score below 0.9.
Columns and labels:
[1] = APR_HepG2_CellCycleArrest_24hr: Apredica 24-hour HepG2 Assay for Cell Cycle Arrest (AID 2282905); conditions: imaging, actives raise or lower the signal;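 also: cell cycle arrest scored as ratio of 2N to 4N nuclear DNA content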
Outline: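 Cell cycle arrest is scored from nuclear DNA content measured by high-content imaging of Hoechst 33342-stained HepG2 cells following 24-hour treatment at ten concentrations up to 200 uM, with DMSO as baseline.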

[2] = APR_HepG2_NuclearSize_24hr: Apredica 24-hour HepG2 Assay for Nuclear Size (AID 2282907); conditions: high-content imaging, actives raise or lower the signal
Outline: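 Compounds in DMSO (final 0.5%) were added to human HepG2 hepatoma cells at ten concentrations up to 200 uM for 24 hr. Fixed nuclei were stained with Hoechst 33342, and nuclear diameter was quantified from automated images.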

[3] = APR_HepG2_CellLoss_24hr: Apredica 24-hour HepG2 Assay for Cell Loss (AID 2282908); conditions: high-content imaging;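 as to AC50: fit in both directions so a hit may be cell loss or gain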
Outline: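 Cell number is quantified by fluorescence imaging of Hoechst 33342-stained nuclei following dosing at 0.39–200 uM in 0.5% DMSO. Curves are fitted in both directions from the DMSO baseline.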

[4] = APR_HepG2_MicrotubuleCSK_24hr: Apredica 24-hour HepG2 Assay for Microtubule CSK Stabilty (AID 2282909); conditions: HepG2 microtubule cytoskeleton imaging, actives raise or lower the signal
Outline: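 Steps: dose HepG2 for 24 h (0.39–200 uM, 0.5% DMSO); fix 30 min in 3.7% formaldehyde at room temperature; permeabilize; stain alpha-tubulin 60 min; image microtubule cytoskeleton at 20x. Signal change fitted in both directions relative to DMSO.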

[5] = APR_HepG2_MitoticArrest_24hr: Apredica 24-hour HepG2 Assay for Mitotic Arrest (AID 2282910); conditions: high-content imaging, actives raise or lower the signal
Outline: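 HepG2 human liver cells were exposed to compounds at 0.39–200 uM (10 concentrations, duplicate) in 0.5% v/v DMSO for 24 hr, then fixed and immunostained for phospho-histone H3 with Hoechst 33342. Mitotic arrest came from HCS fluorescent imaging, fitted bidirectionally against DMSO.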

[6] = APR_HepG2_MitoMembPot_24hr: Apredica 24-hour HepG2 Assay for Mitochondrial Membrane Potential (AID 2282911); conditions: imaging, actives raise or lower the signal
Outline: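 Human hepatoma HepG2 cultures received ten compound concentrations up to 200 uM for 24 hr. Membrane-potential dye signal, captured by automated fluorescence microscopy, was scored for gain or loss against DMSO controls.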

[7] = APR_HepG2_MitoMass_24hr: Apredica 24-hour HepG2 Assay for Mitochondrial Mass (AID 2282912); conditions: high-content imaging, actives raise or lower the signal
Outline: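 The liver line HepG2 was dosed in duplicate across a 0.39–200 uM series, with final DMSO held at 0.5% v/v, and harvested at 24 hr. High-content imaging measured mitochondrial dye staining.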

[8] = APR_HepG2_p53Act_24hr: Apredica 24-hour HepG2 Assay for p53 Activation (AID 2282913); conditions: high-content imaging, actives raise or lower the signal;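 also: p53 protein immunofluorescence averaged per cell in HepG2 with Hoechst nuclei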
Outline: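 Automated fluorescence imaging quantifies p53 immunostaining in HepG2 cells after a 24 hr exposure (0.39–200 uM, duplicate, 0.5% DMSO). Nuclei are located by Hoechst 33342 staining.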

[9] = APR_HepG2_CellCycleArrest_72hr: Apredica 72-hour HepG2 Assay for Cell Cycle Arrest (AID 2282914); conditions: high-content imaging, actives raise or lower the signal
Outline: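 Cell cycle arrest in HepG2 was scored from nuclear DNA content after 72 hr compound treatment (0.39–200 uM). Activity, either gain or loss, was fitted against the DMSO baseline.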

[10] = APR_HepG2_P-H2AX_72hr: Apredica 72-hour HepG2 Assay for H2AX Phosphorylation (AID 2282916); conditions: imaging, actives raise or lower the signal;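 also: phospho-histone H2A.x immunostain intensity per cell marking DNA damage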
Outline: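 Following 72 hr treatment with 0.39–200 uM compound, HepG2 cells were formaldehyde-fixed, permeabilized and stained for phospho-H2A.x; signal was measured by high-content imaging and fitted bidirectionally against DMSO controls.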

[11] = APR_HepG2_MitoMembPot_72hr: Apredica 72-hour HepG2 Assay for Mitochondrial Membrane Potential (AID 2282917); conditions: imaging, actives raise or lower the signal
Outline: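 HepG2 cells exposed 72 h to compounds at 0.39–200 uM (0.5% v/v DMSO, duplicates); MitoTracker Red CMXRos 250 nM loaded 30 min before 3.7% formaldehyde fixation, imaged by HCS fluorescence. Bidirectional fit versus DMSO.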

[12] = APR_HepG2_MitoticArrest_72hr: Apredica 72-hour HepG2 Assay for Mitotic Arrest (AID 2282918); conditions: high-content imaging, actives raise or lower the signal
Outline: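 Mitotic arrest in HepG2 is scored from phospho-histone H3 staining after 72 hr dosing across 0.39–200 uM, with DMSO at 0.5% v/v. Nuclei are identified by Hoechst 33342 and fluorescence intensity is quantified per cell.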

[13] = APR_HepG2_MicrotubuleCSK_72hr: Apredica 72-hour HepG2 Assay for Microtubule CSK Stabilty (AID 2282919); conditions: HepG2 microtubule cytoskeleton, high-content imaging, actives raise or lower the signal
Outline: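 HepG2 human liver cells were dosed for 72 h at ten concentrations from 0.39 to 200 uM in duplicate (0.5% v/v DMSO final). Fixed, permeabilized cells were immunostained for alpha-tubulin (Cy5) with a Hoechst counterstain and imaged at 20x.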

[14] = APR_HepG2_P-H2AX_24hr: Apredica 24-hour HepG2 Assay for H2AX Phosphorylation (AID 2282920); conditions: high-content imaging, actives raise or lower the signal
Outline: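 Signal comes from a FITC-labeled secondary detecting phospho-histone H2A.x in fixed HepG2 cells, quantified by automated imaging at 20x. Dosing ran 24 hr across 0.39–200 uM with 0.5% v/v DMSO.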

[15] = APR_HepG2_StressKinase_72hr: Apredica 72-hour HepG2 Assay for Stress Kinase (AID 2282921); conditions: HepG2 stress kinase (phospho-c-Jun) imaging, actives raise or lower the signal
Outline: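 Fluorescence intensity of Cy3-tagged anti-phospho-c-Jun antibody, quantified per cell from Hoechst-defined nuclei across six images per well, served as the read-out following 72 h exposure (0.39–200 uM, 0.5% v/v DMSO).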

[16] = APR_HepG2_StressKinase_24hr: Apredica 24-hour HepG2 Assay for Stress Kinase (AID 2282922); conditions: HepG2 stress kinase (phospho-c-Jun) imaging, actives raise or lower the signal
Outline: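 HepG2 cells exposed 24 hr to compound at 0.39–200 uM (10 concentrations, duplicate), 0.5% v/v DMSO final. Fixed in 3.7% formaldehyde, permeabilized with Triton X-100, immunolabeled for phospho-c-Jun with Hoechst 33342; HCS fluorescence imaging, bidirectional fit versus DMSO.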

[17] = APR_HepG2_p53Act_72hr: Apredica 72-hour HepG2 Assay for p53 Activation (AID 2282923); conditions: high-content imaging, actives raise or lower the signal;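 also: average cellular p53 protein immunofluorescence intensity in HepG2 cells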
Outline: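 HepG2 monolayers receive test compounds in duplicate at ten concentrations (0.39 through 200 uM) for 72 hr. They are then formaldehyde-fixed, antibody-labelled for p53, Hoechst-stained and imaged, with activity fitted bidirectionally versus DMSO.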

[18] = APR_HepG2_MitoMass_72hr: Apredica 72-hour HepG2 Assay for Mitochondrial Mass (AID 2282924); conditions: high-content imaging, actives raise or lower the signal;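 also: MitoTracker Red CMXRos stain intensity per cell imaged as mitochondrial mass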
Outline: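 HepG2 cells were exposed for 72 hr to compounds at 0.39–200 uM (ten concentrations, duplicate, 0.5% v/v DMSO final). Live cells were stained with 250 nM MitoTracker Red CMXRos for 30 min, then fixed in 3.7% formaldehyde and imaged by HCS fluorescence.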

[19] = APR_HepG2_StressKinase_1hr: Apredica 1-hour HepG2 Assay for Stress Kinase (AID 2282906); conditions: HepG2 stress kinase (phospho-c-Jun) imaging, actives raise or lower the signal
Outline: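 HepG2 cells dosed 0.39-200 uM (0.5% DMSO) for 1 h, then formaldehyde-fixed. Stress kinase read by phospho-c-Jun immunofluorescence using high-content imaging; bidirectional fit vs DMSO.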

[20] = APR_HepG2_CellLoss_72hr: Apredica 72-hour HepG2 Assay for Cell Loss (AID 2282915); conditions: high-content imaging
Outline: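 HepG2 cells were exposed for 72 hr to compounds at 0.39–200 uM (ten concentrations, duplicate) in 0.5% v/v final DMSO. Nuclei were stained with Hoechst 33342 after 3.7% formaldehyde fixation, imaged at 20x, and counted; fits bidirectional versus DMSO.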

Measured: AC50

O=C(c1ccccc1)C1CCCCC1
inactive: [1] | [2] | [3] | [4] | [5] | [6] | [7] | [8] | [9] | [10] | [11] | [12] | [13] | [14] | [15] | [16] | [17] | [18]

CCCOC(=O)NCCCN(C)C
inactive: [1] | [2] | [3] | [6] | [7] | [8] | [9] | [10] | [11] | [12] | [13] | [14] | [15] | [16] | [17] | [18]

CCC(O)=C1C(=O)CC(C(=O)O)CC1=O (configuration not stated)
inactive: [1] | [3] | [4] | [5] | [6] | [7] | [8] | [9] | [10] | [11] | [12] | [13] | [14] | [15] | [16] | [17] | [18]

COC(=O)c1c(Cl)nn(C)c1S(=O)(=O)NC(=O)Nc1nc(OC)cc(OC)n1
inactive: [1] | [19] | [3] | [6] | [7] | [8] | [9] | [20] | [10] | [11] | [13] | [14] | [15] | [16] | [17] | [18]

CCCCOCCOCCOCc1cc2c(cc1CCC)OCO2
active: [4] 70 µM | [9] 45 µM | [13] 78.1 µM
inactive: [1] | [19] | [3] | [6] | [7] | [10] | [11] | [14] | [15] | [16] | [18]

CCCN(CCC)C(=O)SCC
inactive: [1] | [2] | [3] | [6] | [7] | [8] | [9] | [10] | [11] | [13] | [14] | [15] | [16] | [17] | [18]

CC(C)(c1ccc(O)cc1)c1ccc(O)cc1
active: [3] 106 µM and 107 µM and 100 µM | [6] 12.7 µM and 30.5 µM and 101 µM | [7] 109 µM and 122 µM | [10] 114 µM and 105 µM | [11] 101 µM and 81.5 µM and 107 µM | [14] 170 µM and 110 µM | [15] 102 µM | [18] 122 µM
inactive: [1] | [2] | [3] | [6] | [7] | [8] | [9] | [10] | [11] | [13] | [14] | [15] | [16] | [17] | [18]

CCOC(=O)C(C)Oc1ccc(Oc2cnc3cc(Cl)ccc3n2)cc1 (configuration not stated)
active: [3] 58.5 µM | [11] 13.6 µM | [13] 95.1 µM
inactive: [1] | [2] | [4] | [6] | [7] | [9] | [10] | [12] | [14] | [15] | [16] | [18]

COc1nc(C)nc(NC(=O)NS(=O)(=O)c2ccccc2OCCCl)n1
inactive: [1] | [19] | [3] | [6] | [7] | [8] | [9] | [10] | [11] | [13] | [14] | [15] | [16] | [17] | [18]

C#C[C@]1(O)CC[C@H]2[C@@H]3CCC4=CC(=O)CC[C@@H]4[C@H]3CC[C@@]21CC
inactive: [1] | [2] | [3] | [6] | [7] | [8] | [9] | [20] | [10] | [11] | [13] | [14] | [15] | [16] | [17] | [18]

CCOC(=O)COc1cc(-n2ncc(C(F)(F)F)c(C)c2=O)c(F)cc1Cl
inactive: [1] | [19] | [2] | [3] | [6] | [7] | [8] | [9] | [20] | [10] | [11] | [13] | [14] | [15] | [16] | [17] | [18]

S=C(S)NCCNC(=S)S.[Mn+2].[S-]C([S-])=NCCN=C([S-])[S-].[Zn+2]
inactive: [1] | [2] | [3] | [6] | [7] | [9] | [10] | [11] | [13] | [15] | [16] | [18]
active: [1] 50.8 µM and 53.7 µM | [3] 50.1 µM [middle of 4 runs] | [9] 53.5 µM and 51.5 µM | [10] 50 µM [middle of 6 runs] | [14] 50 µM [middle of 7 runs] | [15] 39.8 µM | [16] 40.9 µM and 82.9 µM | [18] 31.4 µM and 52.5 µM and 169 µM

O=C(O)c1ccccc1
inactive: [1] | [2] | [3] | [5] | [6] | [7] | [8] | [9] | [20] | [10] | [11] | [12] | [13] | [14] | [15] | [16] | [17] | [18]

CN(C)C(=O)Nc1ccc(Cl)c(Cl)c1
inactive: [1] | [2] | [3] | [5] | [6] | [7] | [8] | [9] | [20] | [10] | [13] | [14] | [15] | [16] | [17] | [18]
active: [11] 15.7 µM
